Experimental data taken from PubChem BioAssay AID430 (Sanford-Burnham Center for Chemical Genomics, 2006).
Out of some 63,000 compounds screened, about 1,100 (1.7%) were called active. For the sample, actives were picked, then their nearest neighbours and some compounds at random. Potency and affinity values are given separately. Values without a mark were called inactive. Cut-off read from the data, not from the text of the source: active = cytotoxicity above about 50%; inactive = the rest.

Assay: HPDE-C7 pancreatic duct cell viability loss – fluorescence, HTS (AID 430);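 note: cells exposed to compound for 48 hours before viability readout; 0% = vehicle and 100% = reference cytotoxic drug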
Conditions: HPDE-C7 pancreatic duct cells viability, at 10 µM, stronger effect = higher value

Structure (SMILES) | cytotoxicity
OC(CCN1CCCCC1)(c1ccccc1)C1CCCCC1 (stereo not given) | -15.8%
O=C(NCC(=O)N(c1ccc(F)cc1)C(C(=O)NCC1CCCO1)c1ccccc1)c1ccco1 (stereo not given) | -7.1%
Cc1ccccc1Cn1ccc(NC(=O)c2cnn3c(C(F)(F)F)cc(-c4ccco4)nc23)n1 | 37.2%
COC(=O)c1ccc2[nH]c(C)cc(=O)c2c1 | -15.1%
OCCOCCN1CCN(C(c2ccccc2)c2ccc(Cl)cc2)CC1 (stereo not given) | 50.4% (active)
CCCc1cc(=O)oc2cc(C)cc(OC(=O)c3ccco3)c12 | 11.7%
COc1ccc(-n2nnnc2SCC(=O)c2cccc(OC)c2)cc1 | 6.3%
CCc1ccccc1NC(=O)C(CC)Sc1nc2cc3c(cc2c(=O)n1Cc1ccco1)OCO3 (stereo not given) | 2.1%
O=C(CCN1CCc2ccccc21)c1ccc2c(c1)OCCO2 | 1.9%
Cc1ccc2oc(=O)cc(CN3CCC(C)CC3)c2c1 | 0.7%
O=C(Nc1cc(C(F)(F)F)ccc1Cl)C1CCN(c2nnc(-n3cccc3)s2)CC1 | -14.7%
COc1ccc(CCNC(=O)CN(C2CCCCC2)S(C)(=O)=O)cc1OC | -1%
COC(=O)C1=C(C)NC(=O)CC1c1ccc(C(=O)OC)cc1 (stereo not given) | 5.9%
COc1ccc(NS(=O)(=O)c2cc(C)ccc2OC)cc1OC | 10.3%
CCOc1ccc(C2CC(=O)c3c([nH]c(C(=O)OC)c3C)C2)cc1OC (stereo not given) | 2.6%
CCN(CC)C(c1ccc(C)cc1)c1nnnn1C1CCCCC1 (stereo not given) | -25.4%
CC(=O)C1=C(C)NC(SCC(=O)c2ccc(Cl)cc2)=C(C#N)C1c1ccco1 (stereo not given) | 57.9% (active)
COc1cccc(Oc2nnnn2-c2ccccc2)c1 | -23%
O=C(CN1CCN(c2ccccc2)CC1)Nc1nnc(-c2ccccc2)s1 | 7.8%
c1ccc(CCc2nc(-c3ccccn3)no2)cc1 | 6.2%

Structure (SMILES) | cytotoxicity
N#CC1=C(SCC(=O)NC2CC2)NC(=O)C(C#N)C12CCCCC2 (stereo not given) | -13.2%
Cc1ccccc1OCc1nc(-c2ccccc2)no1 | -12.2%
CCOC(=O)c1[nH]c2ccc(Br)cc2c1NC(=O)CCN1CCCCC1 | 0.6%
CN(C)CCCNC(=O)Cc1ccc(Br)cc1 | -3.8%
CCOC(=O)c1[nH]c2c(c1C)C(=O)CC(c1ccc(OCC)c(OC)c1)C2 (stereo not given) | -5%
CCN(CC)c1ccc(NC(=O)c2cccc(OC)c2)c(C)c1 | 39.6%
Nc1nc(F)nc2c1ncn2[C@@H]1O[C@H](CO)[C@@H](O)[C@@H]1O | 13.2%
O=C1Cc2ccccc2N1c1ccccc1 | -6.3%
CC1CCCCN1C(=O)CSc1nnc(-c2ccco2)n1CC1CCCO1 (stereo not given) | 3.9%
CCN(CC)C(C(=O)Nc1ccc2c(c1)OCO2)c1ccccc1 (stereo not given) | 5%
O=c1n(Cc2ccccc2Cl)c2sc3c(c2c2ncnn12)CCCC3 | -20.8%
Cc1cc(C)c2ccc(C)[n+]([O-])c2c1O | -4.9%
Fc1ccccc1CSc1ncnc2c1oc1ccccc12 | 5.1%
O=C(c1ccccc1F)N1CCN(c2cccc(C(F)(F)F)c2)CC1 | -5%
CCC(=O)N1CCN(CCN=CC2=C(O)CC(C)(C)CC2=O)CC1 | 5.7%
COC(=O)c1ccccc1NC(=O)c1cnc2sccn2c1=O | 2.7%
CC(C)(C)c1ccccc1NC(=O)c1ccco1 | 15%
CCN(CC)S(=O)(=O)c1ccc2c(c1)nc(SCC(=O)NC1CC1)n2-c1ccccc1OC | 3.8%
COc1ccc(CC(NC(C)=O)C(=O)N2CCN(C(=O)Nc3ccc(Cl)cc3)CC2)cc1OC (stereo not given) | 4.9%
CN(CC(=O)NCc1cccs1)S(=O)(=O)c1cccc2cccnc12 | -9.8%

Structure (SMILES) | cytotoxicity
CCOC(=O)c1c(C)noc1CP(=O)(c1ccccc1)c1ccccc1 | 4.8%
O=C(Nc1ccc(N2CCOCC2)cc1)c1ccc2nc(-c3ccco3)c(-c3ccco3)nc2c1 | -9.4%
CCOC(=O)CSC1=C(C#N)C(c2ccc(Cl)cc2)CC(=O)N1 (stereo not given) | -16%
CCCCn1c(=O)[nH]c(=O)c2c1nc(-c1ccc(C#N)cc1)n2C1CCCC1 | -7%
Cc1[nH]c2ccccc2c1NC(=O)CN1CCN(c2cccc(C(F)(F)F)c2)CC1 | 62.1% (active)
CC1=C(C(=O)N(C)C)C(c2ccc(Cl)c(Cl)c2)NC(=O)N1 (stereo not given) | -1.2%
COC(=O)Cc1cc(=O)n(-c2ccccc2)[nH]1 | -18.7%
O=C(NC1CCc2ccccc21)C1CCN(S(=O)(=O)c2ccc(-n3cnnn3)cc2)CC1 (stereo not given) | -11%
CC(C)(C)C1CCC2(CC1)C(C#N)=C(SCC(=O)NC1CCCCC1)NC(=O)C2C#N (stereo not given) | 58.7% (active)
Cc1ccc(S(=O)(=O)Cc2ccc(C(=O)N3CCN(c4cc(C)ccc4C)CC3)o2)cc1 | 17.5%
Cc1cc(C)n(-c2nnc3n2N=C(c2ccccc2)CS3)n1 | -0.3%
COC(=O)c1ccc(C)c(NS(=O)(=O)c2ccc(OC)cc2)c1 | 68% (active)
c1ccc(-c2nnc3sc(-c4csc5c4CCCC5)nn23)cc1 | 75% (active)
CCCCCCNS(=O)(=O)c1ccc(Cl)s1 | -26.3%
Cc1nn(C)c(C)c1S(=O)(=O)N1CCC(C(=O)NC2CCCCCC2)CC1 | 3.3%
Cn1c(=O)oc2cc(S(=O)(=O)N3CCCC(C(=O)NCc4cccs4)C3)ccc21 (stereo not given) | -3.9%
CN1CCN(CCCNC(=O)c2cc3c(-c4ccc(Cl)cc4)nn(C)c3s2)CC1 | 13.3%
O=C1N=c2ccccc2=C1c1sc(=S)n(CC2CCCO2)c1O (stereo not given) | -0.5%
CC1(C)CC(=O)c2sc(NC(=O)CN3C(=O)CCC3=O)nc2C1 | -5.4%
COc1cc2c(C#N)c(N3CCCCC3)nc(N)c2c(N)n1 | 44.8%
